38 molecules from PubChem BioAssay (NCI) can be followed below.

Assay [1] in a line: NCI Yeast Anticancer Drug Screen. Data for the rad50 strain (AID 155).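 Note: 0% = growth of vehicle-only cultures of the same strain.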 To be noted: S. cerevisiae rad50 strain growth inhibition; at 50.0 µM; hits give high values. Put shortly:
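A DNA repair-deficient yeast mutant serves as the test organism; compound-induced growth inhibition is calculated against vehicle-treated cells.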

A short description of assay [2]: NCI Yeast Anticancer Drug Screen. Data for the mec2-1 strain (AID 157). To be noted: S. cerevisiae mec2-1 strain, at 50.0 µM, hits give high values. The procedure, abridged: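 Using mec2-1 yeast: add compound, measure growth, express inhibition versus vehicle-treated cultures.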
Assay [3] can be described thus: NCI Yeast Anticancer Drug Screen. Data for the sgs1 mgt1 strain (AID 161).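 Note: 0% = growth of cultures given vehicle only.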 To be noted: S. cerevisiae sgs1 mgt1 strain, at 50.0 µM, hits give high values. The procedure, abridged: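 Compounds are added to genetically altered yeast, and growth is compared with cultures given vehicle alone to give percent inhibition.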
A short description of assay [4]: NCI Yeast Anticancer Drug Screen. Data for the cln2 rad14 strain (AID 165).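 Note: 0% = growth equal to vehicle treated cultures.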 To be noted: S. cerevisiae cln2 rad14 strain, at 50.0 µM, hits give high values. The procedure, abridged:
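Yeast strain cln2 rad14, bearing defects in cell cycle control and DNA repair, serves as the test system; values reflect growth inhibition compared with vehicle.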

The nature of assay [5]: NCI Yeast Anticancer Drug Screen. Data for the bub3 strain (AID 167). To be noted: S. cerevisiae bub3 mutant strain, at 50.0 µM, hits give high values. The procedure, abridged: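 Inhibition values come from growth of compound-treated mutant yeast normalised to vehicle-treated controls.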
A short description of assay [6]: NCI Yeast Anticancer Drug Screen. Data for the mlh1 rad18 strain (AID 175). The note with it: S. cerevisiae mlh1 rad18 strain growth inhibition; at 50.0 µM; hits give high values. The procedure, abridged: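 Steps: expose repair-defective yeast to compound; measure growth; express inhibition against vehicle-treated controls.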

About 79,000 compounds went through this panel and 15% of them were active in at least one assay; those are over-represented in the sample as a whole. Values without a mark were called inactive. Activity calls are given as the source filed them. Cut-off read from the data, not from the text of the source: active = growth inhibition above about 70%; inactive = the rest. Where a SMILES comes first, the peptide text is derived from it. The star is where a group is joined. ONb = O=[N+]([O-])c1ccc(CO*)cc1; Boc = CC(C)(C)OC(=O)*

With `CCOC(=O)C1C=NC([N+](=O)[O-])=C1Br` (stereo not drawn), the growth inhibition in assay [1] was 0.15%; in assay [2], 24.8%; in assay [3], 13.4%; in assay [4] it was -4.25%; in assay [5], 18.4%; in assay [6] it was 9.15%.

As to `O=C(O)c1ccc(C2C3C=CC(C3)C2[N+](=O)[O-])cc1` (stereo not drawn), the growth inhibition in assay [1] was 6.15%; in assay [2] it was -18.8%; in assay [3], -20.2%; in assay [4], 5.85%; in assay [5], -12.5%; in assay [6] it was -35.5%.

For the molecule `NC(=S)N/N=C1\CCCC1C(O)(C(F)(F)Cl)C(F)(F)Cl` (stereo not drawn), the growth inhibition in assay [1] was 65.3%; in assay [2], 17.6%; in assay [3], 56.1%; in assay [4], 35%; in assay [5], 29.9%; in assay [6], 62.5%.

Regarding `COc1cc2c(cc1C)C1=C(C)C(=O)OC1[C@@H](O)[C@@H]2C` (stereo partly drawn), the growth inhibition is 16.9% in assay [1]; 11.6% in assay [2]; 18.4% in assay [3]; 3.45% in assay [4]; 18.9% in assay [5]; 18.8% in assay [6].

For the molecule `CCCCCCCCCCNCC(=O)O`, the growth inhibition was -11.1% in assay [1]; -16.6% in assay [2]; -1.65% in assay [3]; -7.6% in assay [4]; -1.6% in assay [5]; -8.95% in assay [6].

In the case of `COc1ccc(C(C)c2cc3c(cc2OCCO)OCO3)cc1` (stereo not drawn), the growth inhibition in assay [1] is 8.35%; in assay [2], 6.7%; in assay [3] it was 44.3%; in assay [4], 18.1%; in assay [5] it was 41.8%; in assay [6], 45.7%.

Take `CC(=O)/C=C/C=C/c1ccco1`: the growth inhibition in assay [1] is -0.85%; in assay [2], 1.3%; in assay [3], 9.15%; in assay [4], -9.7%; in assay [5] it was 10.4%; in assay [6] it was 11.6%.

In the case of `Nc1ncc2c(n1)-c1ccccc1OC2NC1CC1` (stereo not drawn), the growth inhibition was 2.5% in assay [1]; 12.1% in assay [2]; -29.2% in assay [3]; -5.55% in assay [4]; -36.2% in assay [5]; -4.65% in assay [6].

In the case of `COc1ccc(C(=O)/C=C/C(C)=C/C=N/N(C)c2ccccc2)cc1`, the growth inhibition in assay [1] was 14%; in assay [2], 18.4%; in assay [3], -0.5%; in assay [4] it was -39.9%; in assay [5] it was 17.1%; in assay [6], 17.8%.

As to `CCCCNC(=O)C1CCC(CC2CCCCC2)CC1` (stereo not drawn), the growth inhibition in assay [1] was 22.8%; in assay [2], 28.7%; in assay [3] it was 12.5%; in assay [4], -3.3%; in assay [5], 18.4%; in assay [6], 10.6%.

Turning to `S=C(NCc1ccc(Cl)cc1Cl)Nc1ccccc1`, the growth inhibition in assay [1] is 23.1%; in assay [2], 73% (active); in assay [3], 75.8% (active); in assay [4], -1.8%; in assay [5], 64.7%; in assay [6] it was 72.5% (active).

`COc1cc(-c2cc(-c3cc([N+](=O)[O-])c(/C=N/NC(=O)c4ccncc4)o3)ccc2OC)ccc1C`: the growth inhibition in assay [1] was 17.5%; in assay [2] it was 8.2%; in assay [3], -8.1%; in assay [4], 26.9%; in assay [5], 11.2%; in assay [6], 8.3%.

For the molecule `CCCCCCCCCCCCCCCc1c(NC(C)(CC)[P+](=O)O)c(=O)n(C)n1C` (stereo not drawn), the growth inhibition was -41.5% in assay [1]; -32.5% in assay [2]; -7.45% in assay [3]; -29.9% in assay [4]; -12.2% in assay [5]; -18.8% in assay [6].

As to `COC1(OC)c2no[n+]([O-])c2C(OC)(OC)c2c1no[n+]2[O-]`, the growth inhibition in assay [1] is -11.7%; in assay [2], -4.8%; in assay [3], -6.35%; in assay [4], 19.1%; in assay [5] it was 20.6%; in assay [6], -4.35%.

`COC(=O)c1nc(N)nc(C(=O)OC)c1C(=O)c1ccc(Cl)c(Cl)c1`: the growth inhibition is -7.6% in assay [1]; 7.15% in assay [2]; -18.5% in assay [3]; -5.05% in assay [4]; 3.2% in assay [5]; 10.6% in assay [6].

For `CCC1=CCC(P(=O)(c2ccccc2)c2ccccc2)CC1C` (stereo not drawn), the growth inhibition is -28.8% in assay [1]; -16.4% in assay [2]; -0.15% in assay [3]; 12.6% in assay [4]; 0.15% in assay [5]; -19.8% in assay [6].

`O=c1[nH]c2cc(Cl)ccc2nc1/C=C(\O)c1ccccc1`: the growth inhibition is 1.35% in assay [1]; -18.9% in assay [2]; -5.9% in assay [3]; 4.55% in assay [4]; -19.1% in assay [5]; 20.1% in assay [6].

As for `C=C1CCCC(C)(C)C1CC/C(C)=C/CC/C(C)=C/CO` (stereo not drawn), the growth inhibition is -0.75% in assay [1]; -1.45% in assay [2]; 12.7% in assay [3]; 8.4% in assay [4]; 8.75% in assay [5]; 12.1% in assay [6].

Consider `COc1cccc(Oc2cccc[n+]2CC(C)=O)c1`, for which the growth inhibition was -57.5% in assay [1]; -10.3% in assay [2]; 3.75% in assay [3]; 8.4% in assay [4]; 0.3% in assay [5]; 1.15% in assay [6].

With `CC(=O)OCCn1c(C)nc2cc(Cl)c(Cl)cc21`, the growth inhibition in assay [1] was 33.1%; in assay [2] it was 5.45%; in assay [3], 16.3%; in assay [4] it was 31.9%; in assay [5] it was 23.7%; in assay [6], 36.2%.

On to `CC(C)NC(=O)C(C(C)C)C(C)(C)C` (stereo not drawn), for which the growth inhibition is -2.95% in assay [1]; 5.25% in assay [2]; 1.35% in assay [3]; 12.1% in assay [4]; 9.2% in assay [5]; -2.15% in assay [6].

In the case of `CCNC(=O)Nc1ccccn1`, the growth inhibition in assay [1] was -8.4%; in assay [2], -1.55%; in assay [3], 8.85%; in assay [4], 0.5%; in assay [5], -5.05%; in assay [6], -2.4%.

For `Cc1ccc2c(Nc3ccc(NS(C)(=O)=O)cc3C)c3ccccc3nc2c1`, the growth inhibition in assay [1] was 42.4%; in assay [2] it was -27.4%; in assay [3], 6.2%; in assay [4] it was 4.2%; in assay [5], 4.25%; in assay [6], -23.5%.

Take `CC1CCCCNC1=S` (stereo not drawn): the growth inhibition in assay [1] was -6.95%; in assay [2], 19.6%; in assay [3], 19.9%; in assay [4] it was 6.6%; in assay [5], 17.8%; in assay [6], 27.1%.

As to `CC(C)CC(NC(=O)OC(C)(C)C)C(=O)NC(CCC(=O)OCc1ccc([N+](=O)[O-])cc1)C(=O)OCc1ccc([N+](=O)[O-])cc1` (stereo not drawn) (Boc-Leu-Glu(ONb)-ONb; configuration not given here), the growth inhibition in assay [1] was -9.3%; in assay [2] it was -25.5%; in assay [3] it was -4.5%; in assay [4], 4%; in assay [5], -10.1%; in assay [6], 8.35%.

With `CCOC(=O)c1ccc(NP(=O)(Nc2ccc(C(=O)OCC)cc2)c2ccc(N)cc2)cc1`, the growth inhibition in assay [1] was -5.65%; in assay [2] it was -17.4%; in assay [3], -2.25%; in assay [4], -65.7%; in assay [5], 0.85%; in assay [6], 4.25%.

`FC(F)(F)C(F)(F)c1nc(C(F)(F)C(F)(F)C(F)(F)c2noc(C(F)(F)C(F)(F)F)n2)no1`: the growth inhibition was 8.5% in assay [1]; 16.9% in assay [2]; 15% in assay [3]; -31.3% in assay [4]; -3% in assay [5]; -6.3% in assay [6].

For `COc1ccccc1NC(=O)CC(C)=O`, the growth inhibition is 7% in assay [1]; -5.9% in assay [2]; 7.8% in assay [3]; -11.6% in assay [4]; -15.8% in assay [5]; -8.5% in assay [6].

Consider `O=C(O)C(=O)Cc1ccccc1`, for which the growth inhibition was 11.2% in assay [1]; -14.2% in assay [2]; -4.85% in assay [3]; 19.9% in assay [4]; 0.85% in assay [5]; 14.9% in assay [6].

As for `O/N=C(\c1ccccc1)C1c2ccccc2-c2ccccc21`, the growth inhibition in assay [1] was -10.1%; in assay [2], -17.9%; in assay [3], -19.9%; in assay [4] it was 21.4%; in assay [5], -5.9%; in assay [6], -17.4%.

`CCC(/C=C/c1ccccc1)=N\NC(=O)c1ccc(Cl)cc1`: the growth inhibition in assay [1] was 16.2%; in assay [2], 5.5%; in assay [3], 7.5%; in assay [4] it was 1.7%; in assay [5], 19.9%; in assay [6] it was 7.95%.

Turning to `COC(=O)c1ccc(C(=O)O)cc1`, the growth inhibition in assay [1] is 5.35%; in assay [2] it was -2.65%; in assay [3], -8.15%; in assay [4], -6.55%; in assay [5] it was 0.65%; in assay [6], -6.5%.

`O=C1CC2(CCc3ccccc32)C(=O)N1CN1CCN(c2ccccn2)CC1` (stereo not drawn): the growth inhibition in assay [1] is 0.55%; in assay [2], 3.5%; in assay [3], -10%; in assay [4] it was -9.15%; in assay [5] it was -1.9%; in assay [6] it was 18.1%.

As for `CCc1ccc(C(=O)O)cc1S(=O)(=O)Cl`, the growth inhibition in assay [1] is 7.2%; in assay [2] it was 13.4%; in assay [3] it was -12.6%; in assay [4], -9.4%; in assay [5], 2.55%; in assay [6], 1.45%.

For the molecule `O=C(OCCOc1ccc(Cl)cc1Cl)c1ccccc1O`, the growth inhibition in assay [1] was -2.4%; in assay [2], -17.4%; in assay [3] it was -1.85%; in assay [4], -12.8%; in assay [5], 11.6%; in assay [6], 0.3%.

`CC#CCN(C(C)C)C(C)C`: the growth inhibition in assay [1] was 15.4%; in assay [2], 8.3%; in assay [3], -11.4%; in assay [4], -34.5%; in assay [5] it was -21.5%; in assay [6], -27.1%.

As to `CC(=O)OCCOCNC(=S)N/N=C/c1ccc(Br)s1`, the growth inhibition in assay [1] was 15.3%; in assay [2], -8.3%; in assay [3], 20.1%; in assay [4] it was 28.1%; in assay [5] it was 9.2%; in assay [6], -0.8%.

Turning to `c1ccc(COc2ccc3c(c2)CN(Cc2ccccc2)CO3)cc1`, the growth inhibition is -21.1% in assay [1]; -28.9% in assay [2]; 33.6% in assay [3]; -18.6% in assay [4]; 62.2% in assay [5]; -9.1% in assay [6].
